# According to PubChem BioAssay:
# Records with an inconclusive call do not appear. Activity calls are given as the source filed them.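 How the source made its calls, unless noted: active means viability at or under a set limit in both replicates, limit being median viability minus 3 SD (cut at about 48% in these data, passing the limit was not always enough); inconclusive means at or under the limit in just one replicate; inactive means at or above the limit in both replicates.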
# What was measured:
# [1] = Her2 expression decrease, cell viability multiplex – SKBR3 breast tumor cells, AlphaScreen, ATP viability, primary screen (AID 461;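 active means Her2 level under about 52% in both replicate screens, with viability over 70% of control, limit read from the data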;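 on Her2 level: lower value means less Her2 protein in the cells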;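 on viability: percent of carrier control wells set as 100% viability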); conditions: SKBR3 Her2 protein level, 18-24 h, measured here: SKBR3 viability, ATP luminescence, at 10 µM
# [2] = biological target: Receptor tyrosine-protein kinase erbB-2 (Homo sapiens) (UniProt P04626); test: as above; conditions: 18-24 h, at 10 µM, stronger effect = lower value
# [3] = reduced viability of SK-BR-3 breast cancer cells – cell-based, 24 h, human, pilot screen (AID 572;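 active means viability at or below 10% of carrier control in both of two separate runs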;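 further: compound exposure lasted between 18 and 24 h rather than exactly 24 h; 100% = carrier-treated control wells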); conditions: SK-BR-3 viability, CellTiter-Glo luminescence, at 10 µM, stronger effect = lower value
# [4] = HUVEC growth inhibition – cell-based, human, primary screen (AID 575;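 active means viability at or below 30% in both replicate assays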;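 further: 100% = median of untreated cell wells with 0.1% DMSO on each plate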); conditions: HUVEC proliferation, CellTiter-Glo luminescence, 72 h; at 10 µM; stronger effect = lower value
# [5] = H69AR cell proliferation blockers – human, duplicate replicates, primary screen (AID 580); conditions: H69AR lung tumor cells viability, ATP luminescence, 72 h; at 10 µM; stronger effect = lower value;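 further: 100% = mean luminescence of untreated wells and 0% = no signal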
# [6] = MRP1 drug-resistance reversers in H69AR cells – cell-based, doxorubicin co-treatment, pilot screen (AID 601;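 active means viability loss from added drug above about 55%, and viability with drug at most 40%, in both replicates, limit read from the data, passing the limit was not always enough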); conditions: CellTiter-Glo, 72 h, at 10 µM; for differential viability (reversal): stronger effect = higher value
# [7] = yeast transport mutant growth inhibition pilot in 384-well plates, post-Golgi transport modulator project (AID 636; in the data active means inhibition above about 31%); conditions: absorbance 615 nm, about 18 h, stronger effect = higher value
# [8] = growth suppression of yeast trafficking mutant, preliminary HTS, modulators of trafficking downstream of Golgi apparatus project, 1536-format plate, OD 615 nm (AID 637; in the data active means inhibition above about 30%); conditions: yeast transport mutant growth, absorbance 615 nm, 18 h; stronger effect = higher value
# [9] = S. cerevisiae growth inhibition in permissive medium (OD615), pilot counter-assay for S. cerevisiae lifespan shortening project, permissive growth control (AID 705;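 active means growth inhibition above 25% in both replicates, a cutoff set 3 SD above the mean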); conditions: OD615, 24 h, at 10 µM, stronger effect = higher value
# [10] = S. cerevisiae growth inhibition in restrictive medium, OD615, pilot screen, restrictive growth control, yeast lifespan reduction project (AID 706;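 active means growth inhibition above a set limit, 3 SD over mean compound inhibition, in both replicates, cut at about 43% in these data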;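 further: modified DeaD lifespan yeast strain shifted to restrictive glucose medium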); conditions: OD615, 48 h, at 10 µM, stronger effect = higher value
# [11] = doxorubicin toxicity protection in MRP-1 cells – H69AR cells, CellTiter-Glo, duplicate, MRP-1 activator project, pilot screen (AID 807;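 active means viability increase at or above a cutoff of the median across tested compounds plus 3 SD, cut at about 8.5% in these data, passing the limit was not always enough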;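 further: compound pretreatment 18-22 h then 72 h combined with doxorubicin; 0% = doxorubicin alone and 100% = vehicle without doxorubicin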); conditions: H69AR viability with doxorubicin, CellTiter-Glo luminescence; at 10 µM; stronger effect = higher value
# [12] = viability of HCT116 without oncogenic beta-catenin – human colon tumor cells, pilot screen (AID 823;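 active means cell viability at or below a set limit in both duplicate runs, the limit being the all-compound median minus 4 SD, cut at about 23% in these data, passing the limit was not always enough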;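 further: 0% = wells killed by 20 µM Hyamine and 100% = untreated DMSO cell wells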); conditions: HCT116 beta-catenin knockout viability, CellTiter-Glo, 60 h; at 10 µM; stronger effect = lower value
# [13] = viability of PTEN-null HCT116 cells – cell-based, HCT116 clonal line, CellTiter-Glo, pilot screen (AID 824;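 active means viability at or below 27.92% in each of two runs, the all-compound median minus 4 SD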;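 further: 0% = 20 µM Hyamine control and 100% = vehicle cell control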); conditions: HCT116 PTEN-deleted viability, 60 h, at 10 µM, stronger effect = lower value
# [14] = RAM pathway blockade in budding yeast – dse1pr::URA3 reporter, 5-FOA selection, pilot screen (AID 869;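 active means inhibition over a set limit, the all-compound mean plus 3 SD, in both replicate runs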;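 further: 0% = DMSO wells with no growth and 100% = 10 µM 1-NA-PP1 with full growth; RAM network block rescues cells from 5-FOA so hits raise OD615 growth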); conditions: S. cerevisiae dse1pr::URA3 5-FOA growth, OD615, 2 d; at 10 µM; stronger effect = higher value; strain carries analog-sensitive mutant Cbk1 kinase
# [15] = RAM signaling pathway blockade in yeast – S. cerevisiae, Pdr1DBD-CYC8 efflux-inhibited sensitized strain, primary screen (AID 1298;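 active means RAM network inhibition above 8.4% in each of two replicates, 3 SD over the compound average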;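 further: 0% = DMSO untreated cells without growth and 100% = 10 µM 1-NA-PP1 full growth; higher means more yeast growth rescued from 5-FOA killing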); conditions: S. cerevisiae cbk1-as DSE1-URA3 strain, 5-FOA growth OD615, 2 d; at 50 µM; stronger effect = higher value
# [16] = H69AR cells + 2 uM doxorubicin, measured here: viability with 2 uM doxorubicin, stronger effect = lower value
# [17] = H69AR cells, compound alone cytotoxicity
# Sequence of Receptor tyrosine-protein kinase erbB-2 (Homo sapiens) (P04626 whole entry, looked up): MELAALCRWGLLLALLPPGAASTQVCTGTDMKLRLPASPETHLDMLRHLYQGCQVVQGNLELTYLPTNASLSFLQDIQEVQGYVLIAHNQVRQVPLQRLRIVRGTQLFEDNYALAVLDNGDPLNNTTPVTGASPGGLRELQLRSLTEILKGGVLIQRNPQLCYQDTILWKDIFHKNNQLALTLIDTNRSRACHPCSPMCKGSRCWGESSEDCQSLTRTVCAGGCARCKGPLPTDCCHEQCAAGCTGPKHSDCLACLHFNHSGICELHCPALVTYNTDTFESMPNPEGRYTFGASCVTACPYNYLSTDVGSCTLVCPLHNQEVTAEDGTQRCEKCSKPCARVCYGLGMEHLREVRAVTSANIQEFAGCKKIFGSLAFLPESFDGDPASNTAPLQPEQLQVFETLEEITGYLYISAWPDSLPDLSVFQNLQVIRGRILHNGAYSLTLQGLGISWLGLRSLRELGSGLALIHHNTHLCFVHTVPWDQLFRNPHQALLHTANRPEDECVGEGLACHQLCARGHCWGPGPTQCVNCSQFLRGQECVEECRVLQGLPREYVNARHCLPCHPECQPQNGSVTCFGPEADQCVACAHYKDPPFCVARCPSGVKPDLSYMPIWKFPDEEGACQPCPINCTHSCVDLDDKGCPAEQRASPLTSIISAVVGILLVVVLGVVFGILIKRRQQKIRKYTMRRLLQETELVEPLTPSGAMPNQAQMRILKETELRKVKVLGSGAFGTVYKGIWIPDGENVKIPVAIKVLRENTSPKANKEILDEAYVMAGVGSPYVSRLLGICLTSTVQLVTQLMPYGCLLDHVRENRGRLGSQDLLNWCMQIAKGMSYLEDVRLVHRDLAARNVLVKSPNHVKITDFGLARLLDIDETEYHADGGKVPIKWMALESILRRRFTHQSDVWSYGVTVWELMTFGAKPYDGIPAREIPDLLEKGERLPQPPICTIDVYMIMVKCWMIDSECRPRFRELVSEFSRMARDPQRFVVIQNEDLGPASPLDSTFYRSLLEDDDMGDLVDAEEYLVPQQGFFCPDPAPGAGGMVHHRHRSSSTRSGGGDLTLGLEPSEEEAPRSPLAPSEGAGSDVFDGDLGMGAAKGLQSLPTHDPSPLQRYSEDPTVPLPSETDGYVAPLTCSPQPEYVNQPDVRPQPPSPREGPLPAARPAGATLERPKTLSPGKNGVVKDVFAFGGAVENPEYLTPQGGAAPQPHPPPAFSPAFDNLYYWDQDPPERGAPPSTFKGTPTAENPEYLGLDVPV
Compound,viability [1],Her2 level [2],viability [3],viability [4],viability [5],differential viability (reversal) ([6]; H69AR cells + 2 uM doxorubicin),"viability [6, 16]","viability [6, 17]",inhibition [7],inhibition [8],growth inhibition [9],growth inhibition [10],viability increase [11],viability [12],viability [13],inhibition [14],RAM network inhibition [15]
CCOc1ccccc1NC(=O)CSc1nnc(Cc2cccn2C)n1-c1ccc(F)cc1,92.5%,78.5% (inactive),92.5% (inactive),97.4% (inactive),79.9% (inactive),1.24% (inactive),78.6%,79.9%,-1.28% (inactive),-1.17% (inactive),5.28% (inactive),7.75% (inactive),-5.25% (inactive),75.5% (inactive),78.2% (inactive),1.11% (inactive),4.07% (inactive)
CCOc1ccc(N(CC(=O)NC2CCCCC2)S(=O)(=O)c2c(C)noc2C)cc1,79.5%,86.5% (inactive),79.5% (inactive),87.3% (inactive),74.3% (inactive),-11.3% (inactive),85.6%,74.3%,-2.31% (inactive),-12.8% (inactive),-6.46% (inactive),0.415% (inactive),-1.54% (inactive),95.5% (inactive),89% (inactive),3.15% (inactive),1.06% (inactive)
CCC(C)C(=O)Nc1nc2c(s1)C(=O)CC(C)(C)C2 (stereo not drawn),120%,106% (inactive),120% (inactive),97.1% (inactive),89.5% (inactive),1.27% (inactive),88.3%,89.5%,-6.27% (inactive),-0.67% (inactive),-16.6% (inactive),-8.86% (inactive),0.25% (inactive),107% (inactive),97.5% (inactive),2.1% (inactive),1.9% (inactive)
CC1(C)CC(=O)C2=C(C1)NC(=O)CC2c1ccc(N(CCC#N)CCC#N)cc1 (stereo not drawn),101%,120% (inactive),101% (inactive),101% (inactive),110% (inactive),23.6% (inactive),86.6%,110%,-5.68% (inactive),-1.8% (inactive),-9.4% (inactive),-8.29% (inactive),0.18% (inactive),91.5% (inactive),100% (inactive),1.41% (inactive),1.8% (inactive)
CC1CCCN(C(=O)c2cc3c(-c4ccc(Cl)cc4)nn(C)c3s2)C1 (stereo not drawn),89%,87% (inactive),89% (inactive),77.4% (inactive),92.5% (inactive),0.84% (inactive),91.7%,92.5%,-1.54% (inactive),3% (inactive),-9.3% (inactive),-3.9% (inactive),-2.82% (inactive),91.4% (inactive),93.3% (inactive),2.07% (inactive),1.62% (inactive)
O=C1c2ccccc2C(Nc2ccc3c(c2)OCCO3)N1Cc1ccc2c(c1)OCO2 (stereo not drawn),91%,94.5% (inactive),91% (inactive),64.8% (inactive),86.4% (inactive),-4.04% (inactive),90.4%,86.4%,-5.73% (inactive),0.5% (inactive),-4.37% (inactive),8.02% (inactive),0.68% (inactive),82.2% (inactive),72.2% (inactive),2.92% (inactive),4.31% (inactive)
COc1cccc(NC(=O)c2nnn(Cc3ccc(Br)cc3F)c2N)c1,98%,89% (inactive),98% (inactive),59.4% (inactive),72% (inactive),2.77% (inactive),69.2%,72%,-3.33% (inactive),2.46% (inactive),-7.21% (inactive),-5.7% (inactive),-0.51% (inactive),94.5% (inactive),95.7% (inactive),1.61% (inactive),5.85% (inactive)
O=C(c1ccc2nc(N3CCOCC3)sc2c1)N1CCCC1,94%,96% (inactive),94% (inactive),93.6% (inactive),108% (inactive),18.8% (inactive),89.4%,108%,-1.41% (inactive),9.17% (inactive),-2.18% (inactive),-7.76% (inactive),-2.73% (inactive),99.1% (inactive),95.4% (inactive),-0.14% (inactive),1.02% (inactive)
O=C(Nc1ccccc1)C1=C(O)CC(c2ccoc2)CC1=Nc1ccccc1 (stereo not drawn),93%,91% (inactive),93% (inactive),96.8% (inactive),73% (inactive),-6.7% (inactive),79.7%,73%,71.4% (active),4.59% (inactive),-11.2% (inactive),-4.9% (inactive),-4.69% (inactive),69.6% (inactive),70.3% (inactive),1.05% (inactive),2.05% (inactive)
